A selection: hits, their analogues and other compounds. The true share with any hit is near 2.7%.
ERG-DNA inh: qHTS for Small Molecule Inhibitors of the ERG Ets/DNA interaction | Transcriptional regulator ERG (Homo sapiens), P11308 | fluorescence polarization, His-ERG Ets domain / labelled DNA | Potency, µM (highest dose often 76.9 µM), hits mostly inhibitors | hit rate 0.028% among 370,000 | AID 624246, 2012; active means well fitted inhibition curve with a large enough effect in the polarisation, with a control signal flat; inconclusive means small, poorly fitted or top-dose-only effect, or effect the other way, or a change in a side signal; inactive means no such curve, though single readings can be large or run the other way; the % refers to the polarisation;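 further: polarization taken with two DNA probes labelled with fluorescein and Texas red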
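His-tagged ERG Ets domain (1 uM in the protein solution; 300mM KCl, 50mM Tris-HCl, 1mM EDTA, 1mM DTT, pH 7.5) received compound, then a probe mix of 5 nM fluorescein-DNA and 100nM Texas-615-DNA. Fluorescence polarization was read for both dyes.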
12-LOX inh: Primary qHTS assay for inhibitors of human arachidonate 12S-lipoxygenase (ALOX12): Round 2; Polyunsaturated fatty acid lipoxygenase ALOX12 (Homo sapiens), P18054; purified 12hLO, xylenol orange hydroperoxide absorbance; Potency, µM (doses to about 108 µM), usual class: inhibitors; hit rate 1.1% among 580,000; AID 1671190, 2021
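Purified human 12hLO at 150 nM in 25 mM Hepes, 0.01% Triton X-100, pH 7.0, preincubated 15 min at room temperature with compound. Reaction started with 40 uM arachidonic acid, 30 min at room temperature. Hydroperoxide measured by Fe-xylenol orange, 573/405 nm absorbance ratio.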
LDHA inh: qHTS assay for inhibitors of human lactate dehydrogenase. L-lactate dehydrogenase A chain (Homo sapiens), P00338. purified LDHA, NADH/diaphorase-resazurin fluorescence; hits give low values. activity change, % (values are at about 110 or 230 µM). hit rate 0.15% among 480,000; in the data active means activity change below about -30%; inconclusive means mostly about -25% to -30%
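Enzyme activity of human lactate dehydrogenase 5 (2 nM; 0.06 mM NADH, 0.2 mM pyruvate, 5 min, RT) is measured via a resazurin/diaphorase fluorescence readout of residual NADH.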
Nrf2 ARE act: qHTS of Nrf2 Activators. AREc32 ARE-luciferase reporter (MCF7-derived line), luminescence, 24 h. Potency, µM (titrated, usually from 46.1 µM), actives largely listed as activators. hit rate 0.31% among 410,000; further: nearly all actives have a fitted effect of over 65% in size
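Each well held 1000 AREc32 cells, which were incubated with compound for 24 hr at 37 deg C after overnight attachment, and ARE reporter activity was quantified by firefly luciferase luminescence.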
A549 tox-1: Nrf2 qHTS screen for inhibitors: counterscreen for cytotoxicity; A549 ARE-Fluc cells, CellTiter-Fluor viability, 18-24 h; Potency, µM (highest dose often 46 µM), most hits filed as inhibitors; hit rate 0.16% among 390,000; AID 504648, 2011
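A549 ARE_Fluc cells in 5% FBS OPTI-MEM were exposed to compounds in concentration-response for 18-24 h at 37 deg C. Viability was read by CellTiter-Fluor fluorescence (Ex 405/Em 525) after 30 min, before the luciferase read.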
Nrf2 block: Nrf2 qHTS screen for inhibitors | A549 ARE-Fluc reporter, luciferase luminescence, 18-24 h | Potency, µM (top dose mostly 46 µM), hits mostly inhibitors | hit rate 2.1% among 360,000 | AID 504444, 2011; further: nearly all actives have a fitted effect of over 60% in size
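Nrf2 activity is the BugLite luminescence, read 15 min after reagent at room temperature, following CellTiter-Fluor cytotoxicity readout (30 min, 37C). Compound titrations were applied for 18-24 h to 5000 A549 ARE_Fluc cells/well in 5% FBS OPTI-MEM.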
FLuc counter 3: Nrf2 qHTS screen for inhibitors: Purified Fluc Biochemical Counterscreen for Hit Validation; shares compounds with Nrf2 block; purified firefly luciferase, luminescence inhibition; Potency, µM (highest dose often 57.5 µM), most hits filed as inhibitors; hit rate 4% among 1,400; further: nearly all actives have a fitted effect of over 65% in size
Target sequence (P08659 whole entry, looked up): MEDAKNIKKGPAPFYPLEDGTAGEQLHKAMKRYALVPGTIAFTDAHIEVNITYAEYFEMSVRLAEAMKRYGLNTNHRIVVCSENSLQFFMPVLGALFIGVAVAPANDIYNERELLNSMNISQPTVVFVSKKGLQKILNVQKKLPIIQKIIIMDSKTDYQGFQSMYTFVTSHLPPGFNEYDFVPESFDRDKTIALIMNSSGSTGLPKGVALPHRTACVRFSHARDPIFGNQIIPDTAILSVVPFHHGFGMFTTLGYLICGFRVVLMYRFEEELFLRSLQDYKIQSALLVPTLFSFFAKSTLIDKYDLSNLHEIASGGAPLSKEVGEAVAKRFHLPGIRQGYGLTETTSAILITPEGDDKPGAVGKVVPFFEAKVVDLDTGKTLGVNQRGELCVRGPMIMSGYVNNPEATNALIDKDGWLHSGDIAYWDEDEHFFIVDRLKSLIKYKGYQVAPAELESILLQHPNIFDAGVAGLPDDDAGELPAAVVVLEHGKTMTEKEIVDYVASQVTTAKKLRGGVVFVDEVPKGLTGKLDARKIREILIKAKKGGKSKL
A549 tox-2: Nrf2 qHTS screen for inhibitors: A549 ARE-Fluc Cytotoxicity Counterscreen for Hit Validation; shares compounds with Nrf2 block; A549 ARE-Fluc cells, cytotoxicity counterscreen; Potency, µM (titrated, usually from 46.1 µM), most hits filed as inhibitors; hit rate 2% among 1,400;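 further: cells exposed to compounds for 18 to 24 hours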
Nrf2 ARE inh: Nrf2 qHTS screen for inhibitors: Nrf2 A549 ARE-Fluc Confirmation Assay for Hit Validation; shares compounds with Nrf2 block; A549 ARE-firefly luciferase reporter, luminescence; Potency, µM (titrated, usually from 46.1 µM), hits mostly inhibitors; hit rate 74% among 1,400; AID 720524, 2013; further: nearly all actives have a fitted effect of over 65% in size
Numbers stand for hits; - = inactive; ? = inconclusive; . = no result shown. Unless noted, the call rests on the fitted dose curve; in most records, active means well fitted curve in the direction sought with a large enough effect; inconclusive means small, poorly fitted or top-dose-only effect, or another doubt; inactive means no such curve, though single readings can be large; an effect the other way counts as inactive or inconclusive.

SMILES	ERG-DNA inh	12-LOX inh	LDHA inh	Nrf2 ARE act	A549 tox-1	Nrf2 block	FLuc counter 3	A549 tox-2	Nrf2 ARE inh
CSc1ccccc1C(=O)Nc1ccc(C)cc1C	-	-	-	-	-	?	.	.	.
Cc1c(C(=O)O)nnn1-c1cccc(Br)c1	.	?	-	.	.	.	.	.	.
Cc1cccc[n+]1CC(=O)/C=C1\N(C)c2ccccc2C1(C)C	-	?	-	-	?	5.2µM	-	-	7.3µM
COc1ccc(-c2noc(CCCC(=O)Nc3ccc(C(N)=O)cc3)n2)cc1	-	-	-	-	-	.	.	.	.
COc1ccc(C(=O)Nc2ccc3c4c(cccc24)CC3)cc1	-	-	-	-	-	.	.	.	.
Oc1ccc(CCNc2ncnc3ccc(Cl)cc23)cc1	-	-	-	-	-	7.31µM	-	-	7.31µM
COCCn1c(-c2ccc(OCc3ccc(F)cc3)c(OC)c2)nc2c1c(=O)[nH]c(=O)n2CC(C)C	.	?	-	.	.	.	.	.	.
CCCC(=O)NC(NC(=S)Nc1ccc(N=Nc2ccccc2)cc1)C(Cl)(Cl)Cl (configuration not stated)	-	-	-	-	?	8.2µM	-	?	7.3µM
CN(C)S(=O)(=O)N1CCC(Oc2cccc(C(=O)NC3CCCCCC3)c2)CC1	-	-	-	-	-	2.6µM	-	?	0.073µM
COc1ccc(CNc2cc(C)nc3ncnn23)c(OC)c1	-	-	-	-	-	1.64µM	-	-	?
O=S(=O)(NC1CCc2ccccc21)c1ccc(S(=O)(=O)N2CCCC2)cc1 (configuration not stated)	.	-	-	-	-	4.1µM	-	-	?
O=C(NCC(F)(F)F)C1CCN(C(=O)/C=C/c2ccccc2)CC1	.	-	-	.	.	.	.	.	.
Cc1cccc(NC2=NC(C)(C)N=C(N)N2)c1	-	-	-	-	-	5.17µM	-	-	4.61µM
N#Cc1ccc(COC(=O)c2ccc3ccccc3n2)cc1	.	?	-	.	.	.	.	.	.
COc1cc(OC)c(/C=C/c2cc[n+](C)c3ccccc23)c(OC)c1	.	.	-	.	.	.	-	-	3.7µM
CCCCCCC[n+]1ccc(C)c2ccccc21	.	.	.	.	.	.	-	-	.
CC1CCN(CCCNCc2cccnc2)CC1	.	?	-	.	.	.	.	.	.
COc1ccc(/C(C#N)=C/c2cc(Br)c(OCCOc3ccccc3)c(OC)c2)cc1OC	.	-	-	.	.	.	.	.	.
CCOc1cc(C(=O)Oc2ccc(C#N)cc2OC)cc(OCC)c1OCC	.	?	-	.	.	.	.	.	.
Cc1nn(-c2ccccc2)c2c1C(c1ccc(O)c(O)c1)N1C(=N2)C(Nc2ccccc2)=Nc2ccccc21 (configuration not stated)	-	-	-	-	-	-	.	.	.
O=c1cnnc(N/N=C/c2ccccn2)[nH]1	-	-	-	-	-	?	-	-	12µM
Cc1cc(C)c(CN2CCN(C(=O)Cn3cnc4c(NCc5ccccc5)ncnc43)CC2)c(C)c1	-	-	-	-	-	3.7µM	-	?	0.65µM
CC(C)CCOc1cccc(OCC(=O)Nc2ccncc2)c1	-	-	-	-	-	9.2µM	-	-	3.7µM
O=C1c2ccccc2NC(c2csc(-c3ccccc3)n2)N1C1CC1 (configuration not stated)	.	?	-	.	.	.	.	.	.
Cc1ccc(N2CCN(S(=O)(=O)N3CCCCC3)CC2)c(C)c1	-	-	-	-	-	6.51µM	-	-	-

Assay outcomes as filed in PubChem.
